Laboratory results published in the supplement of paper PMC8728848.
Many of the other results were omitted from the sample, so the strongest signals are more common in it than they were.

Experiments:
Test in all cases: glycan array binding signal (z-score within array); higher = stronger binding
Conditions in all cases: glycan notation: IUPAC condensed, linker removed
[1] = target: Fuc(a1-2)Gal(b1-3)GlcNAc(b1-3)[Neu5Ac(a2-6)Gal(b1-4)GlcNAc(b1-6)]Gal(b1-4)Glc
Method in brief: (§1)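 From the Consortium for Functional Glycomics database, 3228 arrays were curated, keeping only those whose protein sequence was available. Binding is given as a within-array Z-score averaged across arrays sharing a protein sequence and across linkers. Negative Z-scores can be read as non-binding.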

[2] = target: Fuc(a1-2)Gal(b1-3)[Fuc(a1-4)]GlcNAc
Method in brief: as §1

[3] = target: Fuc(a1-2)Gal(b1-4)GlcNAc(b1-6)GalNAc
Method in brief: as §1

[4] = target: Fuc(a1-2)Gal(b1-4)GlcNAc6S
Method in brief: as §1

[5] = target: Fuc(a1-2)[Gal(a1-3)]Gal(b1-3)GalNAc(b1-3)Gal(a1-4)Gal(b1-4)Glc
Method in brief: as §1

[6] = target: Fuc(a1-2)[Gal(a1-3)]Gal(b1-4)Glc
Method in brief: as §1

[7] = target: Fuc(a1-2)[Gal(a1-3)]Gal(b1-4)GlcNAc(b1-6)GalNAc
Method in brief: as §1

[8] = target: Fuc(a1-2)[GalNAc(a1-3)]Gal(b1-3)GalNAc(a1-3)[Fuc(a1-2)]Gal(b1-4)GlcNAc
Method in brief: as §1

[9] = target: Fuc(a1-2)[GalNAc(a1-3)]Gal(b1-4)[Fuc(a1-3)]GlcNAc(b1-3)GalNAc
Method in brief: as §1

[10] = target: Fuc(a1-3)[Gal(b1-4)]GlcNAc6S
Method in brief: as §1

[11] = target: Gal(a1-3)Gal(b1-4)[Fuc(a1-3)]GlcNAc(b1-2)Man(a1-3)[Gal(a1-3)Gal(b1-4)[Fuc(a1-3)]GlcNAc(b1-2)Man(a1-6)]Man(b1-4)GlcNAc(b1-4)GlcNAc
Method in brief: as §1

[12] = target: Gal(a1-4)Gal(b1-3)GlcNAc(b1-2)Man(a1-3)[Gal(a1-4)Gal(b1-3)GlcNAc(b1-2)Man(a1-6)]Man(b1-4)GlcNAc(b1-4)GlcNAc
Method in brief: as §1

[13] = target: Gal(a1-4)Gal(b1-4)GlcNAc(b1-2)Man(a1-3)[Gal(a1-4)Gal(b1-4)GlcNAc(b1-2)Man(a1-6)]Man(b1-4)GlcNAc(b1-4)GlcNAc
Method in brief: as §1

[14] = target: Gal(a1-4)Gal(b1-4)GlcNAc(b1-3)Gal(b1-4)Glc
Method in brief: as §1

Gal(b1-3)Gal(b1-4)GlcNAc = target: Gal(b1-3)Gal(b1-4)GlcNAc
Method in brief: as §1

Gal(b1-3)GalNAc = target: Gal(b1-3)GalNAc
Method in brief: as §1

[15] = target: Gal(b1-3)GalNAc(a1-3)[Fuc(a1-2)]Gal(b1-4)Glc
Method in brief: as §1

[16] = target: Gal(b1-3)GalNAc(a1-3)[Fuc(a1-2)]Gal(b1-4)GlcNAc
Method in brief: as §1

Gal(b1-3)GalNAc(b1-3)Gal = target: Gal(b1-3)GalNAc(b1-3)Gal
Method in brief: as §1

[17] = target: Gal(b1-3)GalNAc(b1-3)Gal(a1-4)Gal(b1-4)Glc
Method in brief: as §1

[18] = target: Gal(b1-3)GalNAc(b1-4)Gal(b1-4)Glc
Method in brief: as §1

[19] = target: Gal(b1-3)GalNAc(b1-4)[Neu5Ac(a2-3)]Gal(b1-4)Glc
Method in brief: as §1

[20] = target: Gal(b1-3)GlcNAc(b1-3)Gal(b1-4)GlcNAc(b1-3)Gal(b1-4)GlcNAc(b1-2)[Gal(b1-3)GlcNAc(b1-3)Gal(b1-4)GlcNAc(b1-3)Gal(b1-4)GlcNAc(b1-6)]Man(a1-6)[Gal(b1-3)GlcNAc(b1-3)Gal(b1-4)GlcNAc(b1-3)Gal(b1-4)GlcNAc(b1-2)Man(a1-3)]Man(b1-4)GlcNAc(b1-4)[Fuc(a1-6)]GlcNAc
Method in brief: as §1

[21] = target: Gal(b1-3)[Fuc(a1-4)]GlcNAc(b1-3)Gal(b1-4)[Fuc(a1-3)]GlcNAc
Method in brief: as §1

[22] = target: Gal(b1-3)[Neu5Ac(a2-6)]GalNAc
Method in brief: as §1

[23] = target: Gal(b1-4)GlcNAc(b1-2)Man(a1-3)[Gal(b1-4)GlcNAc(b1-2)Man(a1-6)][Gal(b1-4)GlcNAc(b1-4)]Man(b1-4)GlcNAc(b1-4)[Fuc(a1-6)]GlcNAc
Method in brief: as §1

[24] = target: Gal(b1-4)GlcNAc(b1-2)[Gal(b1-4)GlcNAc(b1-6)]Man(a1-6)[GlcNAc(b1-4)][Gal(b1-4)GlcNAc(b1-2)[Gal(b1-4)GlcNAc(b1-4)]Man(a1-3)]Man(b1-4)GlcNAc(b1-4)[Fuc(a1-6)]GlcNAc
Method in brief: as §1

[25] = target: Gal(b1-4)GlcNAc(b1-3)Gal(b1-4)Glc
Method in brief: as §1

[26] = target: Gal(b1-4)GlcNAc(b1-6)[Gal(b1-3)]GalNAc
Method in brief: as §1

[27] = target: Gal(b1-4)GlcNAc(b1-6)[Gal(b1-4)GlcNAc(b1-3)]GalNAc
Method in brief: as §1

[28] = target: Gal3S(b1-4)[Fuc(a1-3)]GlcNAc6S
Method in brief: as §1

[29] = target: GlcNAc(a1-3)Gal(b1-4)GlcNAc
Method in brief: as §1

[30] = target: GlcNAc(a1-4)Gal(b1-3)GlcNAc
Method in brief: as §1

[31] = target: GlcNAc(b1-3)Gal(b1-4)GlcNAc(b1-6)[GlcNAc(b1-3)]Gal(b1-4)GlcNAc
Method in brief: as §1

[32] = target: Man(a1-2)Man(a1-2)Man(a1-3)Man
Method in brief: as §1

[33] = target: Neu5Ac(a2-3)Gal(b1-3)GlcNAc
Method in brief: as §1

[34] = target: Neu5Ac(a2-3)Gal(b1-4)GlcNAc(b1-3)Gal(b1-3)GlcNAc
Method in brief: as §1

[35] = target: Neu5Ac(a2-3)Gal(b1-4)[Fuc(a1-3)]GlcNAc
Method in brief: as §1

[36] = target: Neu5Ac(a2-6)Gal(b1-4)GlcNAc(b1-2)Man(a1-3)[GlcNAc(b1-2)Man(a1-6)]Man(b1-4)GlcNAc(b1-4)GlcNAc
Method in brief: as §1

[37] = target: Neu5Ac(a2-6)Gal(b1-4)GlcNAc(b1-3)Gal(b1-3)GlcNAc
Method in brief: as §1

[38] = target: Neu5Ac(a2-8)Neu5Ac(a2-3)[GalNAc(b1-4)]Gal(b1-4)Glc
Method in brief: as §1

[39] = target: Neu5Ac9Ac(a2-3)Gal(b1-4)GlcNAc
Method in brief: as §1

[40] = target: Neu5Ac9Ac(a2-6)Gal(b1-4)GlcNAc
Method in brief: as §1

[41] = target: Neu5Gc(a2-3)Gal(b1-4)GlcNAc(b1-3)Gal(b1-4)GlcNAc(b1-2)Man(a1-3)[Neu5Gc(a2-3)Gal(b1-4)GlcNAc(b1-3)Gal(b1-4)GlcNAc(b1-2)Man(a1-6)]Man(b1-4)GlcNAc(b1-4)GlcNAc
Method in brief: as §1

B1: Epa10 (protein)
chain: MNEKIFRYLTLLFLFELARSLPVEDKLNIKKVFEKRAVDFTPFAHYPRPEGCSSPPNSVSVGLHMNLYNYPYLYVKPSTKGMFTNDTNSDADGETDGDSAGGIEGRAGQCWNPEYQDPNFPRFGYKQYGEFGASDNVNGDISWDHNEFTEGCKPVLAALPPGYNYPDEITFSNFTMVLSGYFKPKTSGVYKFELKADDFILFNFGAKNAFECCNREESIDNFGPYVAYAMWPNQADQELEVYLFEDSYYPLRLFYNNRDYHSKFKIGFYPPGQTTITFDFDGYLFMLDDTGNECRDSIRYRTVCDDKVVDDTTYSTRYSTSMVPGGGSDVITIYYIRMKCEEEDCLGQWDPINNVCYSPDDCADDGGYWNGQMCDQSCKLEGGIVNPDTGDCDKSCIESGGFLDENGNCDTTCRDDGGMLVEGQCDYQCKEAGGILVGDHCDTTCVDSGGKLNEDGTCDHSCRDQGGQLDENGECDTSCKDSGGMLIEGECDTSCKDEGGQLDDNNECINHCKDQGGIIDENGNCDTSCKDSGGKLDESGACDTSCRDDGGIIDENGNCNTTCRDDGGIIVGDHCDTSCRDAGGILIEDHCDTTCRDSGGKLNEDGTCDHSCRDQGGQLDENGKCDYSCKNGGGKLDEDGNCDMSCKENGGKLDENGDCDLSCKEDGGKLDGNGDCDYSCKEEGGVIDESGNCNTTCKDSGGQIIDGECNYGCIEVGGVVIDGECDTSCIDSGGILDGDGNCDRSCIESGGVLEDGACNTTCRDSGGQLNVDGTCDTSCRDDGGMLVEGQCDYQCKEAGGILEDGECVFPPTSSSTSETSSTTDQSSLQSDDSSMESSSTPMDSSTIESSSSEIITSESESESVPIASSSSEVMTSESESESIPILTSSSEIPIASSSSEIPVASSSSEIIIPESESESVPVASSSSEIPIASSSSEIPVASSSSEIPVASSSSEIIIPESESESIPIESTSSEAVSSRSESDSSYPTPTPTTTTITTWPNPIQPTTSNSSPIVSSSTETPGIAESSSRISDLESSRRTSILGDDRTRTRTTITSTITEDGQIITITTTVTGFVPEPTGETEGNGSDDENPENPIENNTDENEFLDPEFTDDIPDDPAGPEDNGNGPVNPEQGNDNDPVNLEDSGNNGAVNPEQAPVNDEDNGGNDPVNPEQDNNNGPANPGQDSTNGSGNSDQIDNNPPTPEENAGDGNSNGNDPADPSRRTSILGDERTRASPGGTSQPTGANGNVNGNSPGANVNGGGTGNSNNNNNNNNNNNNGNAPNGGDGSNGDANQGPSRRTSLLGDERTRAGQAAPTGGSSPDNGIAGDTSNNGGAIVSQQVDDGGAGSPRRTSILGDVRSRTTLNGEVLNFEGSGVRRAVAGNLALPLMMVGLVFNL
- glycan array binding signal (z-score) [1]: -0.195
- glycan array binding signal (z-score) [2]: -0.222
- glycan array binding signal (z-score) [3]: -0.172
- glycan array binding signal (z-score) [4]: -0.198
- glycan array binding signal (z-score) [5]: -0.256
- glycan array binding signal (z-score) [6]: -0.272
- glycan array binding signal (z-score) [7]: -0.16
- glycan array binding signal (z-score) [8]: -0.215
- glycan array binding signal (z-score) [9]: -0.113
- glycan array binding signal (z-score) [10]: -0.223
- glycan array binding signal (z-score) [11]: 0.134
- glycan array binding signal (z-score) [12]: 3.35
- glycan array binding signal (z-score) [13]: 1.46
- glycan array binding signal (z-score) [14]: 1.2
- glycan array binding signal (z-score) (Gal(b1-3)Gal(b1-4)GlcNAc): 4.92
- glycan array binding signal (z-score) (Gal(b1-3)GalNAc): 3.84
- glycan array binding signal (z-score) [15]: 3.03
- glycan array binding signal (z-score) [16]: 3.87
- glycan array binding signal (z-score) (Gal(b1-3)GalNAc(b1-3)Gal): 6.03
- glycan array binding signal (z-score) [17]: 4.11
- glycan array binding signal (z-score) [18]: 17
- glycan array binding signal (z-score) [19]: 4.18
- glycan array binding signal (z-score) [20]: 0.117
- glycan array binding signal (z-score) [21]: -0.254
- glycan array binding signal (z-score) [22]: 3.73
- glycan array binding signal (z-score) [23]: -0.267
- glycan array binding signal (z-score) [24]: 0.014
- glycan array binding signal (z-score) [25]: -0.234
- glycan array binding signal (z-score) [26]: 2.59
- glycan array binding signal (z-score) [27]: 0.208
- glycan array binding signal (z-score) [28]: -0.35
- glycan array binding signal (z-score) [29]: -0.222
- glycan array binding signal (z-score) [30]: -0.238
- glycan array binding signal (z-score) [31]: -0.312
- glycan array binding signal (z-score) [32]: -0.264
- glycan array binding signal (z-score) [33]: -0.234
- glycan array binding signal (z-score) [34]: -0.284
- glycan array binding signal (z-score) [35]: -0.278
- glycan array binding signal (z-score) [36]: -0.287
- glycan array binding signal (z-score) [37]: -0.258
- glycan array binding signal (z-score) [38]: -0.27
- glycan array binding signal (z-score) [39]: -0.271
- glycan array binding signal (z-score) [40]: -0.297
- glycan array binding signal (z-score) [41]: -0.292
